Shown are actives, neighbours in structure and some others; about 4.3% of the full set was active somewhere.
MLL AF4-AF9 inh: inhibitors of AF4 peptide binding to AF9, primary screen, biochemical, AlphaScreen, biotin-AF4 peptide, FLAG-AF9, single point; Protein AF-9 (Homo sapiens), P42568; inhibition, % at 10 µM; 0.47% of 350,000 active;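 active = every replicate reaching a set inhibition limit, whatever the replicate mean, cut at about 25% in these data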;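 also: 0% = plate neutral control median and 100% = total signal loss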
Wnt act: Wnt/beta-catenin pathway activators, primary screen, cell-based, plate reader, single point. Wnt/beta-catenin reporter cell assay, activator. activation, % at 9.35 µM. 1.2% of 300,000 active. AID 743398, 2014; in the data active = activation above about 30%, passing the limit was not always enough;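 also: 0% = neutral control wells and 100% = positive control wells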
esBAF inh: Bmi1 luciferase reporter increase in mESCs, primary screen, esBAF inhibitor project, mouse ES cells, Bmi1 luciferase knock-in, single point; 24 h; 100% = twice the neutral-well signal; reporter increase, % at 12.5 µM; 2% of 350,000 active; in the data active = activation above about 40%;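 also: 0% = median of the plate's neutral control wells and 100% = double that signal; a rise in the Bmi1 reporter signal indicates esBAF inhibition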
SMARCA2 activ: SMARCA2 (BRM) function activators, primary screen, cell-based, luminescence, high throughput; MG213 cells, MMTV-luciferase reporter, dexamethasone, overnight; activation, % at 9.1 µM; 1% of 370,000 active; AID 652017, 2013; in the data active = activation above about 7.8%;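 also: 0% = vehicle wells and 100% = reference activator wells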
FGF22 binding: binders of human FGF22 protein, primary screen, FGF22 synaptogenesis inhibitor project, biophysical, thermal shift, single point. Fibroblast growth factor 22 (Homo sapiens), Q9HCT0. recombinant FGF22 thermal shift, SYPRO orange fluorescence; percent of sucrose octasulfate shift, DMSO zero. activity (Tm shift, normalised), % at 9.99 µM. 1.5% of 340,000 active;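 active = mean Tm shift, scaled 0 neutral to 100 positive control, at about 1.3% or above, every replicate too, limit read from the data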
Target sequence (Q9HCT0 whole entry, looked up): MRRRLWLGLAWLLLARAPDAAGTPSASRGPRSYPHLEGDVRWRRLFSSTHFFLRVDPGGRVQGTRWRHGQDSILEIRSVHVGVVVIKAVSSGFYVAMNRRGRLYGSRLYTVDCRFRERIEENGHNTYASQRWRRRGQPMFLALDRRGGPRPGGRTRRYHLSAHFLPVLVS
MITF act: activators of MITF-driven TRPM1 promoter reporter, primary screen, cell-based, SK-MEL-5, luciferase, single point | SK-MEL-5 TRPM1-promoter luciferase, 24 h; % of positive control, neutral wells = 0 | activation, % at 12.5 µM | 0.75% of 300,000 active;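 active = mean activation of at least 80% with every replicate also reaching 80%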;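 also: 0% = neutral control wells and 100% = parthenolide positive control wells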
* = called active by the depositor; . = not tested or not shown.

SMILES	MLL AF4-AF9 inh	Wnt act	esBAF inh	SMARCA2 activ	FGF22 binding	MITF act
O=C(NCC1CC1)[C@@H]1[C@@H](CO)[C@@H]2Cn3c(cccc3=O)[C@@H]2N1C(=O)CC1CC1	-17.7	.	-4.9	.	-0.1	.
CCC(C)NC(=O)C1CCCN1S(=O)(=O)c1ccc(Cl)cc1 (stereo not drawn)	-7.3	-0.9	-3.1	-2.7	-0.2	9.9
CCC(=O)N1C[C@H](C)[C@@H](OC)CN(C)C(=O)c2cc(NC(=O)NC3CCCC3)ccc2OC[C@H]1C	-10.9	.	.	.	.	.
COc1ccc(CN2C(=O)c3cccc4cccc(c34)C2=O)cc1	2.2	41.4*	.	-3.7	-0.2	-2.7
C[C@@H]1CN([C@H](C)CO)C(=O)c2cc(C#Cc3ccc(F)cc3)cnc2O[C@@H]1CN(C)C(=O)c1ccccc1F	1.4	.	-1.9	.	-0.1	.
Cc1oc(-c2cc(F)ccc2F)nc1CN1CCN(C)C(=O)[C@@H]1C	1.1	-3.5	.	-1.5	42.9*	-1.8
Cc1ccc(-c2cc(-c3cccc(F)c3)n[nH]2)c(O)c1	.	.	55.7*	-0.7	.	49.4
CCN(C(=O)CSc1nc2nc(C)cc(C)n2n1)C1CCS(=O)(=O)C1 (stereo not drawn)	0.2	-1.6	2.6	-5.0	0.1	14.1
CC(=O)c1cccc(NC(=O)CCCOc2ccc(C)cc2)c1	-12.0	0.9	-0.3	-1.8	0.2	-7.1
Cc1occc1C(=O)N/N=C/C(Br)=C\c1ccccc1	-2.2	58.4*	.	2.3	-0.1	.
C[C@H](CO)N1C[C@H](C)[C@H](CN(C)S(=O)(=O)c2ccc(F)cc2)OCCCC[C@H](C)Oc2ccc(NC(=O)CCC(F)(F)F)cc2C1=O	-11.7	.	8.2	.	-0.1	.
Cc1ccc(C)c(NC(=O)c2cnn3ccccc23)c1	4.0	3.5	14.0	0.9	0.1	19.1
CCCNC(=O)Nc1ccc2c(c1)C(=O)N(C)[C@H]1CC[C@H](CC(=O)NCC3CCCCC3)O[C@H]1CO2	-5.3	.	2.3	.	0.0	.
CCN(C1CCCCC1)S(=O)(=O)c1ccc(OC)c(C)c1	.	-0.8	-0.1	0.9	.	0.8
C[C@H]1CCCCO[C@H](CN(C)C(=O)Nc2ccc(C(F)(F)F)cc2)[C@@H](C)CN([C@@H](C)CO)C(=O)c2cc(NS(=O)(=O)c3ccc(Cl)cc3)ccc2O1	-1.1	.	0.2	.	-0.5	.
O=C(Nc1ccccc1F)Nc1ccccc1N1CCCCC1	-0.8	46.9*	5.4	-6.6	0.1	-0.5
COc1ccc2c3c([nH]c2c1)[C@@H](CO)N(C(=O)c1cccc(F)c1)CC31CCN(C(=O)CC2CC2)CC1	0.6	.	.	.	-0.1	.
COc1ccc(OC)c2[nH]c(=O)c(CCNC(=O)c3cccs3)cc12	-1.0	-5.1	.	0.2	43.9*	6.5
Cc1cccc(C(=O)NNC(=O)c2ccco2)c1	-1.9	-6.9	.	-0.1	43.0*	-13.8
COC(=O)[C@]12C[C@H](CC(=O)NCc3ccc(OC)c(OC)c3)C(=O)N(Cc3ccco3)C1=C[C@H](COCc1ccccc1)O[C@@H]2C	.	.	.	-1.3	.	.
CCC(=O)N1C[C@H](C)[C@@H](OC)CN(C)C(=O)c2ccc(NC(=O)NC(C)C)cc2OC[C@H]1C	-1.4	.	-4.7	.	0.0	.
CC(=O)NCc1ccc(-c2nc3ccccc3s2)cc1	-1.1	14.1	-12.6	2.8	0.2	-1.3
CC(=O)Nc1ccc(Nc2nc(Cl)nc(Nc3ccc(NC(C)=O)cc3)n2)cc1	-9.2	-4.3	.	-4.7	44.0*	-4.2
O=C(NC(=S)Nc1ccccc1Br)c1cccnc1	2.2	-1.7	8.2	-1.8	0.2	.
COc1cc(OC)cc(-c2noc(-c3csc([C@@H]4C[C@H](O)[C@@H](CO)O4)n3)n2)c1	2.0	-3.5	48.1*	1.7	-0.1	.
COc1ccc(Nc2nc3c(C)cccc3cc2C#N)cc1	0.6	-0.3	.	-3.0	43.0*	2.0
CC(=O)Nc1ccc2nc(-c3cccs3)[nH]c2c1	.	10.7	26.3	5.3	.	24.7
CC(C)N(Cc1nc(-c2ccccc2)no1)C(=O)C(Cl)(Cl)Cl	-0.7	-0.4	.	-4.4	43.0*	1.5
